In the supplement of paper PMC6124720:
Counter-ions that a name gives are not always drawn. A number with no mark means an inactive call.

Tested on: Pseudogymnoascus destructans 20631-21
Experiment: growth activity index (DuctApe, 0 = no growth, 9 = maximal growth) (index 0-9); higher = more fungal growth (less inhibition), active = 0 or less; extreme values may be limits of the assay
Conditions: temperature: 13 °C, YPD
[1] = concentration level (1-4, increasing; Biolog proprietary): 1
[2] = concentration level (1-4, increasing; Biolog proprietary): 2
[3] = concentration level (1-4, increasing; Biolog proprietary): 3
[4] = concentration level (1-4, increasing; Biolog proprietary): 4
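Also: biolog Phenotype Microarray plates PM21–25, OD595 followed daily over 11 days, growth curves converted to index, mean of two independent experiments.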

Structure (SMILES)	growth activity index [1]	growth activity index [2]	growth activity index [3]	growth activity index [4]
[Cl][Co][Cl] [Cobalt (II) chloride] (Biolog plate: PM23)	3.33	4	4.33	1
O=C(O)CN(CCOCCOCCN(CC(=O)O)CC(=O)O)CC(=O)O (Biolog plate: PM24)	4.33	4.33	4	4
CC(CN1c2ccccc2Sc2ccccc21)N(C)C (stereo unspecified) [Promethazine] (Biolog plate: PM21)	4.75	0 (active)	1	6
C[C@@H]1[C@H](O)[C@@H](C)/C=C/C=C/C=C/C=C/C=C/C=C/C=C/[C@H](O[C@@H]2O[C@H](C)[C@@H](O)[C@H](N)[C@@H]2O)C[C@@H]2O[C@](O)(C[C@@H](O)C[C@@H](O)[C@H](O)CC[C@@H](O)C[C@@H](O)CC(=O)O[C@H]1C)C[C@H](O)[C@H]2C(=O)O [Amphotericin B] (Biolog plate: PM24)	0 (active)	1.33	0 (active)	0 (active)
NCC(=O)NO [Glycine hydroxamate] (Biolog plate: PM22)	5	3.67	2	0 (active)
NC(CO)C(=O)NO (racemic) [DL-Serine hydroxamate] (Biolog plate: PM22)	4.33	4	0 (active)	0 (active)
[Cl-].[Li+] [Lithium chloride] (Biolog plate: PM22)	0 (active)	0 (active)	0 (active)	0 (active)
NC[C@@H]1O[C@H](O[C@H]2[C@@H](O)[C@H](O[C@@H]3[C@@H](O)[C@H](N)C[C@H](N)[C@H]3O[C@H]3O[C@H](CN)[C@@H](O)[C@H](O)[C@H]3N)O[C@@H]2CO)[C@H](N)[C@@H](O)[C@@H]1O [Neomycin] (Biolog plate: PM21)	5.25	5	2.5	1.25
N.N.O=S(=O)(O)O [Ammonium Sulfate] (Biolog plate: PM23)	4.33	5.33	4	2.67
N[C@H](CO)C(=O)O [D-Serine] (Biolog plate: PM22)	5	4.67	4	4
O=C(O)C(O)C(O)C(=O)O (stereo unspecified) [Tartaric acid] (Biolog plate: PM25)	3.33	2	4.33	1.33
O.O=S(=O)([O-])[O-].O=S(=O)([O-])[O-].O=S(=O)([O-])[O-].[Al+3].[Al+3] [Aluminum sulfate] (Biolog plate: PM24)	2	4	6	7
C=C(CC[C@]12O[C@H](C(=O)O)[C@@](O)(C(=O)O)[C@](C(=O)O)(O1)[C@H](OC(=O)/C=C/[C@@H](C)C[C@@H](C)CC)[C@H]2O)[C@@H](OC(C)=O)[C@H](C)Cc1ccccc1 [Zaragozic acid A] (Biolog plate: PM24)	5.67	5.33	0.667	0 (active)
CCCCCCCCCCCC[N+](C)(C)CCOc1ccccc1 [Domiphen bromide] (Biolog plate: PM21)	4	2	0 (active)	0 (active)
O=C(O)CN(CC(=O)O)c1ccccc1OCCOc1ccccc1N(CC(=O)O)CC(=O)O (Biolog plate: PM22)	4.67	1.67	1.33	0.667
O=C(O)/C=C/C(=O)O [Fumaric acid] (Biolog plate: PM25)	4.33	4	4	4
[Cl][Mn][Cl] [Manganese chloride] (Biolog plate: PM21)	4	5.25	4.5	4.5
CSc1ccc2c(c1)N(CCC1CCCCN1C)c1ccccc1S2 (stereo unspecified) [Thioridazine] (Biolog plate: PM24)	3.33	1.33	0 (active)	1.33
Nc1[nH]c(=O)ncc1F [5-Fluorocytosine] (Biolog plate: PM25)	5	4	4.33	4
Clc1ccc(COC(Cn2ccnc2)c2ccc(Cl)cc2Cl)c(Cl)c1 (stereo unspecified) [Miconazole Nitrate] (Biolog plate: PM24)	4.67	0.333	0.333	0 (active)
O=C(O)CN(CCN(CC(=O)O)CC(=O)O)CC(=O)O (Biolog plate: PM21)	5	5	5	5
O=C([O-])c1ccccc1O.[Na+] [Sodium Salicylate] (Biolog plate: PM25)	4.67	3.33	4	4

Structure (SMILES)	growth activity index [1]	growth activity index [2]	growth activity index [3]	growth activity index [4]
CC(=O)OCC1=C(C(=O)O)N2C(=O)[C@@H](NC(=O)Cc3cccs3)[C@H]2SC1 [Cephalotin] (Biolog plate: PM22)	5.67	5	5	1
NCC(=O)O [Glycine hydrochloride] (Biolog plate: PM23)	5	4	2	2
OCC1OC(O)CC(O)C1O [2-Deoxy-D-glucose] (Biolog plate: PM23)	4.67	5	5	4.33
CN(C)CCC=C1c2ccccc2CCc2ccccc21 [Amitriptyline] (Biolog plate: PM25)	0 (active)	0 (active)	2.67	6.33
NC(N)=NCCC[C@H](N)C(=O)NO [L-Arginine hydroxamate] (Biolog plate: PM22)	5.67	5	3.33	0.667
N=C(N)c1ccc(OCCCCCOc2ccc(C(=N)N)cc2)cc1 [Pentamidine Isethionate] (Biolog plate: PM24)	0.333	5.33	8	8
NCCSCC(N)C(=O)O (stereo unspecified) [Thialysine] (Biolog plate: PM24)	4	4	4.67	5
O=S(O)(O)=S [Sodium Thiosulfate] (Biolog plate: PM23)	5	4.33	1.67	0 (active)
O=c1cn[nH]c(=O)[nH]1 [6-Azauracil] (Biolog plate: PM24)	4.67	4	4.67	2.67
O=NO [Sodium Nitrite] (Biolog plate: PM23)	4.33	2.67	1	1.33
O=C(O)/C=C/c1ccccc1 [Cinnamic acid] (Biolog plate: PM25)	5	4.67	5	5
NO [Hydroxylamine] (Biolog plate: PM23)	4	4	2.67	0 (active)
N=C(N)N [Guanidine hydrochloride] (Biolog plate: PM21)	5.25	5	0.5	0.25
[Cl-].[Cl-].[Zn+2] [Zinc chloride] (Biolog plate: PM21)	5.75	6.75	7	6.25
NC(N)=S [Thiourea] (Biolog plate: PM21)	2	0 (active)	0 (active)	0 (active)
CCCCCCCC(=O)[O-].[Na+] [Sodium Caprylate] (Biolog plate: PM23)	1	3.33	4	4
[Cl][Pd][Cl] [Palladium(II) Chloride] (Biolog plate: PM25)	4.33	4	4.67	5
O=C([O-])CC(O)(CC(=O)[O-])C(=O)[O-].[Na+].[Na+].[Na+] [Citric acid Trisodium Salt] (Biolog plate: PM25)	4	4.67	4	5.67
CN1CCN(CCCN2c3ccccc3Sc3ccc(C(F)(F)F)cc32)CC1 [Trifluoperazine] (Biolog plate: PM21)	0 (active)	0.25	3.5	6.25
O.O.O.O.O.O.[Cl-].[Cl-].[Mg+2] [Magnesium chloride] (Biolog plate: PM21)	4	4	4	2.25
N=C(N)c1ccccc1 [Benzamidine] (Biolog plate: PM22)	4	0 (active)	0 (active)	0 (active)
NC[C@@H]1O[C@H](O[C@H]2[C@@H](O)[C@H](O[C@@H]3[C@@H](O)[C@H](N)C[C@H](N)[C@H]3O[C@H]3O[C@H](CO)[C@@H](O)[C@H](O)[C@H]3N)O[C@@H]2CO)[C@H](N)[C@@H](O)[C@@H]1O [Paromomycin] (Biolog plate: PM22)	1	1	0.667	0 (active)
